# Bioassay records deposited in PubChem by National Center for Advancing Translational Sciences (NCATS).
# The list is not random: actives were taken first. Their share in the collection is about 11%.
# Pf growth 48h: inhibits P. falciparum growth in the first generation, 48 h; P. falciparum luciferase growth in erythrocytes, 48 h; Potency, µM (titrated, usually from 28.7 µM), for inactives: top-dose activity change, negative = inhibition, actives largely listed as inhibitors; actives 5.9% (n = 310,000); AID 504832; further: on the % scale 0 is the no-effect control and ±100 the full control effect
#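 A one-generation exposure of luciferase-tagged malaria parasites in RPMI 1640/Albumax erythrocyte culture, 37 C and 5% CO2. Inhibition is inferred from decreased luminescence after adding detection reagent.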
# AMA1-RON2 inh: inhibitors of Plasmodium falciparum AMA1-RON2 interaction; AlphaScreen AMA1-biotinylated RON2 peptide binding; Potency, µM (doses to about 58.2 µM), without a hit: at the top dose activity change, negative = inhibition, usual class: inhibitors; actives 0.2% (n = 360,000);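 further: 0% = vehicle wells and -100% = peptide control; nearly all actives have a fitted effect of over 45% in size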
#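 AMA1 (3D7) with his tag at 25 nM final met compounds first, then biotinylated RON2 peptide at 25 nM; detection used donor plus acceptor beads, 10 µg/mL apiece, read by AlphaScreen after 30 min at room temperature.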
# Sm TGR inh: inhibitors of Schistosoma mansoni thioredoxin glutathione reductase; actives 3% (n = 360,000); Potency, µM (top dose mostly 114 µM), for the others: at the highest dose activity change, negative = inhibition, actives largely listed as inhibitors; purified TGR, DTNB reduction, TNB absorbance 405 nm; Q962Y6; AID 485364; further: on the % scale 0 is the no-effect control and ±100 the full control effect; nearly all actives have a fitted effect of over 60% in size
#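 Kinetic colorimetric format: TGR-catalysed, NADPH-driven DTNB reduction monitored via TNB absorbance. Enzyme dispensed at 20 nM; compound exposure 15 min at room temperature before reaction start.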
# Pf growth 96h: P. falciparum growth inhibition at 96 hour, primary screen for plastid delayed-death inhibitors | P. falciparum luciferase reporter growth, 96 h | Potency, µM (series often up to 28.7 µM), inactives show top-dose activity change, negative = inhibition, hits mostly inhibitors | actives 6.9% (n = 320,000); further: on the % scale 0 is the no-effect control and ±100 the full control effect
#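 Readout is luminescence from an integrated firefly luciferase in P. falciparum. Red cells, 2% hematocrit and 0.05% parasitemia final, were cultured with compound through two parasite generations (96 hours) at 37 C, 5% CO2.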
# NS1 inh: blocks influenza NS1 protein function. actives 0.4% (n = 270,000). Potency, µM (top dose mostly 46.1 µM), inactives show at the highest dose activity, positive = more growth; calls by dose curve; further: actives are rising curves; nearly all actives have a fitted effect of over 50% in size
#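 A cell-based growth assay was used: compounds that relieve NS1-induced slow growth of budding yeast raise OD600. Assay medium was yeast nitrogen base with ammonium sulphate and -URA supplement, pH 6.0, with 2% galactose.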
# * marks the source's active call; other numbers are inactive results; ? = inconclusive; · = no result given. Unless noted, the call rests on the fitted dose curve; in most records, active means well fitted curve in the direction sought with a large enough effect; inconclusive means small, poorly fitted or top-dose-only effect, or another doubt; inactive means no such curve, though single readings can be large; an effect the other way counts as inactive or inconclusive. Potency means the concentration at half of the fitted maximal effect.
SMILES,Pf growth 48h,AMA1-RON2 inh,Sm TGR inh,Pf growth 96h,NS1 inh
COc1ccc(NC(=O)CCn2c(=O)c3cccn3c3ccccc32)c(OC)c1,?,-18.4%,0.0%,11.7µM*,2.8%
CC(=O)c1ccc(NS(=O)(=O)c2ccc(C)cc2)cc1,·,-9.6%,-1.8%,34.0%,-2.3%
C#CCOCCOCCOCCNc1nc(N2CCN(C(=O)Cn3cc(CCCN=C(N)N)nn3)CC2)nc(N2CCN(C(=O)[C@H](CCCCN)n3cc(CCC(=O)O)nn3)CC2)n1,-24.6%,-17.9%,-6.7%,?,·
CCOc1ccc(NC(=O)Cn2c(=O)n(CC(=O)NCCc3ccccc3)c(=O)c3sccc32)cc1,·,·,-4.1%,·,·
COC(=O)CSc1ccccc1C(=O)OC,9.0%,8.7%,32.2%,·,0.5%
COc1ccc(OCC(=O)N2CCN(c3nnc(-c4ccccc4)c4ccccc34)CC2)cc1,?,-9.5%,-0.5%,1.85µM*,-87.2%
Cn1cccc1CN1CCC[C@]2(N[C@H](c3ccccc3)[C@@H]3C(=O)N(Cc4ccccc4)C(=O)[C@@H]32)C1=O,·,-11.8%,·,·,·
COc1cccc(C2=NN(C(=O)c3cccs3)C(O)(C(F)(F)F)C2)c1 (stereo unspecified),3.7µM*,-5.3%,-2.9%,-10.4%,·
Cc1ccc(NC2CCCN(C(=O)CCC3=NNC(=O)CC3)C2)cc1C (stereo unspecified),7.8%,-5.2%,-1.2%,8.28µM*,15.6%
O=C1CC(=O)Nc2cc(S(=O)(=O)NCc3cccs3)ccc2N1,17.8%,-4.4%,-20.6%,35.9%,8.6%
CN1CCN(Cc2cc(C(C)(C)C)c(O)c(C(C)(C)C)c2)CC1,·,-18.8%,3.55µM*,95.5%,3.5%
COc1ccccc1NS(=O)(=O)c1cc(N)ccc1N1CCCCC1,14.7µM*,1.1%,·,-12.4%,10.5%
Cc1ccccc1NC(=S)N1CCC(NC(=O)c2ccco2)CC1,9.0%,-3.8%,4.5%,3.29µM*,·
O=C(CN1CC[n+]2c(-c3cccs3)csc21)c1ccc(-c2ccccc2)cc1,13.1µM*,38.4%,·,?,?
Cn1c2ccccc2c2cc(/C=N/NC(=O)c3ccc(N)cc3)ccc21,13.1µM*,19.4%,-0.3%,?,-52.3%
CC1CN(C(=O)c2ccccc2OCc2ccc(Cl)cc2Cl)CC(C)O1 (stereo unspecified),?,3.1%,-2.0%,?,·
Cc1ccc(C2/C(=C(/O)c3cnn(-c4ccccc4)c3C)C(=O)C(=O)N2CCN2CCOCC2)o1 (stereo unspecified),·,7.2%,22.4µM*,·,1.2%
Cc1ccc(C)c(/C(O)=C2/C(=O)C(=O)N(CCN3CCOCC3)C2c2ccco2)c1 (stereo unspecified),?,-7.0%,20µM*,?,?
COc1ccc(OC)c2[nH]c(=O)c(CCNC(=O)c3ccc(S(=O)(=O)N(C)C)cc3)cc12,7.2%,-0.6%,15.8%,79.5%,-2.3%
CN(C(=O)CSc1nc2sc3c(c2c(=O)n1C)CCC3)C1CCS(=O)(=O)C1 (stereo unspecified),-24.5%,-5.1%,3.7%,-20.1%,·
CCCc1nc2oc3c(NCCCN(C)C)ncnc3c2c2c1CCCC2,9.28µM*,0.5%,10.7%,13.1µM*,2.2%
CCOc1ccc(/C=N/NC(=O)Cc2ccccc2)cc1CN1CC2CC(C1)c1cccc(=O)n1C2 (stereo unspecified),6.57µM*,-15.9%,-19.5%,-17.7%,·
CCOC(=O)c1c(C)[nH]c(C)c1S(=O)(=O)N1CCC(C(=O)NCc2ccccc2Cl)CC1,·,·,-9.2%,·,·
COc1ccc(CNC(=O)C(OC(=O)c2ccco2)c2ccccc2F)cc1 (stereo unspecified),58.3%,5.6%,-1.1%,-9.7%,-6.4%
O=C(CSc1nnc(-c2ccc(Cl)cc2)n1Cc1ccco1)Nc1ccc2c(c1)OCCO2,?,-28.5%,25.1µM*,?,-38.0%
SMILES,Pf growth 48h,AMA1-RON2 inh,Sm TGR inh,Pf growth 96h,NS1 inh
Clc1ccc(-c2nc3cc(CN4CCCCC4)ccc3o2)cc1,18.7%,-0.9%,2.4%,9.6%,-1.2%
CC(NCC(O)COCCC12CC3CC(CC(C3)C1)C2)c1ccccc1 (stereo unspecified),5.22µM*,-6.6%,·,30.1%,-35.7%
CN1CCC(N2CCN(C3CN(Cc4cn(Cc5cccc(C(F)(F)F)c5)nn4)S(=O)(=O)C3)CC2)CC1 (stereo unspecified),·,1.3%,·,·,·
c1ccc2c(CNC3CCCCC3)c[nH]c2c1,·,-3.9%,2.9%,13.1µM*,-8.0%
Cc1ccc(C)c(N(C(=O)Cn2nnc(-c3cccs3)n2)C(C(=O)NC2CCCC2)c2ccncc2)c1 (stereo unspecified),4.65µM*,-7.1%,-1.8%,?,-13.0%
CCN1C(=O)/C(=C\C=C\c2ccccc2[N+](=O)[O-])SC1=S,?,-20.5%,9.7%,17.1%,·
S=C(NNc1ccc2ccccc2c1)NC1CCCCC1,-0.6%,15.8µM*,-21.7%,-3.5%,-13.2%
Cc1ccc(C)c(CN2C(=O)C3CCCN3c3ccc(C#N)cc32)c1 (stereo unspecified),?,-4.8%,?,9.28µM*,24.4%
COc1c(C)cc(C(O)c2ncc(-c3ccccc3C)[nH]2)cc1C (stereo unspecified),·,4.5%,·,·,·
COC(=O)C1=C(C)NC(C)=C(C(=O)OC)C1c1ccc(-c2cccc([N+](=O)[O-])c2)o1,?,-5.3%,39.8µM*,?,5.1%
CCOC(=O)c1c(NC(=O)C(F)(OC)C(F)(F)F)sc2c1CCN(C)C2 (stereo unspecified),?,95.0%,1.0%,10.4µM*,5.5%
O=C(NCc1ccc2c(c1)CCN2C(=O)c1ccccc1)c1cc2ccccc2[nH]1,·,·,-2.0%,·,·
CCOC(=O)c1c(/N=C/c2ccccc2O)sc2c1CCC2,8.1%,4.9%,-18.9%,?,3.1%
CCc1ccc(S(=O)(=O)Nc2cc3c(cc2C)n(C)c(=O)c(=O)n3C)cc1,·,·,-5.3%,·,·
COc1cc2c(cc1OC)-c1cc(=Nc3c(C)cc(C)cc3C)n(C)c(=O)n1CC2,0.675µM*,·,·,0.757µM*,-41.3%
c1ccc(C2(CN3CCNC[C@H]3Cc3cccc4ccccc34)CC2)cc1,?,-1.6%,-19.2%,?,·
CCOC(=O)c1c(C)c(-c2ccccc2)n(CC(=O)NCCCN(CC)CC)c1C,-8.6%,0.9%,3.5%,172.4%,·
COc1ccc(C(=O)C2CCCN(Cc3cc(Cl)ccc3O)C2)c(OC)c1 (stereo unspecified),?,4.0%,14.3%,16.3%,-26.3%
CCC1C(=O)NCCN1C(=O)c1ccc2nc(Cc3cccc(Cl)c3)oc2c1 (stereo unspecified),7.3%,19.3%,0.0%,?,-6.1%
CCC(C)(C)n1nnnc1C(c1ccc(C)cc1)N1CCC(C)CC1 (stereo unspecified),10.4µM*,-23.5%,0.2%,144.5%,-26.3%
S=C1NC2(CCCCCC2)N=C1c1ccccc1,13.1µM*,16.3%,2.2%,152.7%,·
COc1cc(/C=C2/S/C(=N/S(=O)(=O)Cc3ccccc3)NC2=O)c([N+](=O)[O-])cc1OC,?,-8.6%,1.4%,?,11.8%
O=C(Nc1ccc(Cl)c(S(=O)(=O)N2CCOCC2)c1)c1ccc2c(c1)OCCO2,13.1µM*,-9.6%,-10.4%,?,·
COc1ccc(C(C)=O)cc1COC(=O)CNC(=O)c1ccc(Cl)cc1,20.0%,1.9%,3.16µM*,0.0%,-2.8%
Cc1ccccc1N1C(=O)CC(N2CCC(C(N)=O)CC2)C1=O (stereo unspecified),-13.9%,5.1%,22.4µM*,·,-113.0%
O=C1COc2ccc3ccccc3c21,30.9%,7.9%,-9.6%,18.8%,0.7%
CCCCNC(=O)c1nc(C2CCN(S(=O)(=O)c3c(OC)cccc3OC)CC2)oc1-c1ccccc1,·,-1.6%,·,·,·
